AID504770 – growth inhibition of E. coli YBA685, primary screen, V. cholerae RctB inhibitors; E. coli YBA685 rctB-dependent plasmid, OD600 growth, 3 h; hits give low values; z-score (test concentration not listed); actives 0.27% (n = 130,000); AID 504770, 2011; in the data active means z-score below about -2, passing the limit was not always enough
MbtI inh – MbtI salicylate synthase inhibitors, primary screen, biochemical, fluorescence intensity; inhibition, % (no concentration beside the values); purified MbtI enzyme, fluorescence intensity read-out; actives 0.89% (n = 100,000); P9WFX0; in the data active means inhibition mostly above about 56%, no sharp cut-off; inactive means mostly below about 77%
Target sequence (P9WFX0 whole entry, looked up): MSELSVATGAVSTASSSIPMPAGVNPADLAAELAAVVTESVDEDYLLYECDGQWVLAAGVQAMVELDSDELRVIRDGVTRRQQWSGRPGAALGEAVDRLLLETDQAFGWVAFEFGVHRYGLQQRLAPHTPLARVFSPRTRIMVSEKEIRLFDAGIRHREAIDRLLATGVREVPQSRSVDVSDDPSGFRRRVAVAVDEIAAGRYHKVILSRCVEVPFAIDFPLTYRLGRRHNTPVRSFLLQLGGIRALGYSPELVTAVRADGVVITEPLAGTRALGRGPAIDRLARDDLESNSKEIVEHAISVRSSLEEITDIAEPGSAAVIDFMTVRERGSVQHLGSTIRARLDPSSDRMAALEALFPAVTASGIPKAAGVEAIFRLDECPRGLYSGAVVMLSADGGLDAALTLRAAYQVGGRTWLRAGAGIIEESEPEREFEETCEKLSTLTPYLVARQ
Mtb MenB inh – M. tuberculosis MenB inhibitors, primary screen, biochemical, absorbance | 1,4-dihydroxy-2-naphthoyl-CoA synthase (Mycobacterium tuberculosis (strain ATCC 25618 / … | MenB enzyme assay, absorbance read-out | inhibition, % (concentration not given with the values) | actives 0.43% (n = 100,000) | AID 540299, 2011; in the data active means inhibition above about 21%, passing the limit was not always enough
Polio RdRp inh – poliovirus RdRp elongation inhibitors, primary screen, biochemical, fluorescence polarization, total intensity. % elongation, % (compound at 16.7 µg/mL). poliovirus polymerase elongation; hits give low values. Genome polyprotein (Poliovirus type 1 (strain Mahoney)), P03300. actives 0.66% (n = 150,000). AID 588519, 2011; in the data active means % elongation below about 90%
* = called active by the depositor; · = no result shown. The list is not random: actives were taken first. Their share in the collection is about 1.5%.

SMILES | AID504770 | MbtI inh | Mtb MenB inh | Polio RdRp inh
N#Cc1cccc(NC(=O)Nc2cccs2)c1 | -3.1* | 13 | 12 | 101
NC(=O)C1CCN(C(=O)C2CC(c3ccccc3Cl)=NO2)CC1 (configuration not stated) | -0.55 | -4 | -2 | 100
CS(=O)(=O)c1ccc(C(=O)OCc2cc(=O)n3ccsc3n2)cc1 | 1.4 | -2 | -33 | 99
O=C(Nc1ccccc1C(=O)N1CCCC1)c1cccc(I)c1 | 0.2 | · | -1 | 104
O=C1N(c2ccc3c(c2)OCO3)C(c2ccc3c(c2)OCO3)C1(F)F (configuration not stated) | -0.2 | -1 | -19 | 101
CC(Oc1ccc(F)cc1)c1n[nH]c(=S)o1 (configuration not stated) | -0.9 | -7 | -21 | 103
COC(=O)c1c(NC(=O)COc2cc(C)c(Cl)c(C)c2)sc2c1CCCC2 | · | · | · | 90*
Cc1csc2ncnc(N3CCN(C(=S)NCC4CC4)CC3)c12 | -0.65 | 36 | -5 | 88*
O=C(OCC(=O)C12CC3CC(CC(C3)C1)C2)c1ccc(Br)o1 | -0.15 | -4 | -1 | 94
S=c1sc2ccccc2n1CN1CCOCC1 | -1.2 | 90* | 24 | 99
O=C1CSc2nnc(-c3ccccc3)n21 | 0.3 | 0 | 9 | 54*
NC(=S)NNc1ccc(S(N)(=O)=O)cc1 | -0.5 | 51* | 3 | 101
COc1cccc(N2CCN(C(=O)Cn3ncc4c5ccccc5n(C)c4c3=O)CC2)c1 | · | · | · | 106
Cn1ccnc1P(=O)(O)c1ccccc1 | 0.65 | 6 | -2 | 88*
CCn1cc(C(=O)O)c(=O)c2cc(F)c(N3CCN(C(=O)c4ccccc4F)CC3)cc21 | -3.8* | 40 | -7 | 100
Cc1ccc2c(c1)c1c3c(nccn32)CCC1 | 0.05 | 14 | -28 | 75
CN(CCC#N)CC1Cc2ccccc2O1 (configuration not stated) | 1.3 | -1 | 45* | 103
S=C1NCN(Cc2ccccc2)CN1CC1CCCO1 (configuration not stated) | 1.3 | 1 | -1 | 103
CCc1nn2c(=O)cc(COC(=O)c3ccc4c(c3)OCO4)nc2s1 | · | · | · | 104
COc1ccc(NC(=O)c2nc(S(C)(=O)=O)ncc2Cl)cc1Cl | -0.85 | 88* | -9 | 102
Cn1cnnc1S/C=C/C(=O)c1ccc(Cl)cc1 | -1.3 | 85* | -10 | 102
Cc1csc(Cc2nc3ccccc3n2C)n1 | -1.4 | 28 | -28 | 101
CCn1cc(C(=O)NN)c(=O)c2cc(F)c(N3CCCC3)cc21 | -0.75 | -10 | 0 | 102
CC1=CCC2C(=O)N(c3ccc(O)cc3)C(=O)C2C1 (configuration not stated) | -0.05 | · | · | ·
Cc1cc(-c2noc(-c3cc(C)on3)n2)no1 | -0.6 | -8 | -11 | 105
SMILES | AID504770 | MbtI inh | Mtb MenB inh | Polio RdRp inh
CCOC(=O)c1c(NC(=O)c2cc(-c3ccccc3OC)on2)sc(C)c1C | · | · | · | 73*
CN(C(=O)Cn1c(=O)n(CCCC(=O)NCc2ccco2)c(=O)c2sccc21)C1CCCCC1 | -1.6 | · | · | ·
COc1ccc(S(=O)(=O)c2cn(Cc3ccccc3)c3ccc(OC)cc3c2=O)cc1 | · | · | · | 102
CCOC(=O)c1cc(C)n(-c2ccc(C(=O)NC3CCCCCC3)cc2)c1C | 0.25 | -3 | -54 | 102
O=C(Cc1ccccc1)NC(=S)Nc1ccccc1O | 0.85 | 4 | -2 | 102
Cc1c(C(=O)N2CCOCC2)oc2c1-c1nn(CC(=O)NCc3cccc(F)c3)cc1CC2 | · | · | · | 84*
O=c1/c(=C/c2ccc(Br)cc2)sc2nncn12 | 0.8 | 15 | 33* | 97
Nn1c(COc2ccccc2)n[nH]c1=S | -0.75 | 95* | -71 | 80*
COc1ccc(CCNC(=O)c2ccc3c(c2)N(Cc2ccccc2F)C(=O)c2ccccc2S3(=O)=O)cc1OC | · | · | · | 110
CCN(CC)CCC(=O)c1ccc(OC(C)C)cc1 | -0.8 | 65* | -4 | 102
N/C(=N\O)c1ccncc1 | 1.7 | -8 | -17 | 102
Cc1ccc(S(=O)(=O)Nc2ccc(N=NN3CCCCC3)cc2)cc1 | -6.8* | 20 | -57 | 100
NC(=O)c1cccnc1-c1nc2ccccc2s1 | 1.6 | 42 | -14 | 101
Cn1ccnc1SCc1csc(-c2ccccc2)n1 | -0.85 | -2 | · | 105
c1ccc2sc(N3CCOCC3)nc2c1 | -0.75 | · | · | ·
CCN(CC)c1ncc2c(=S)[nH]c(=S)[nH]c2n1 | -0.1 | -6 | -9 | 100
CCOc1ccccc1NC(=O)c1c(NC(=O)C(C)Oc2cccc(Cl)c2)sc2c1CCCCC2 (configuration not stated) | · | · | · | 98
Cc1nn(-c2ccccc2)nc1CNS(=O)(=O)c1cccs1 | -3.3* | · | · | ·
C[CH2][Hg][S]c1ccccc1C(=O)O | -5.4* | -47 | 6 | 100
CC1=CC(C)C2COC(c3ccc4c(c3)OCO4)C1C2C (configuration not stated) | -0.25 | -7 | · | ·
CCCCN(C)C(=O)C1CCC(CNS(=O)(=O)c2ccc3c(c2)CC(C)N3C(C)=O)CC1 (configuration not stated) | · | · | · | 15*
CC(C)(C)NC(=O)CSc1nnc(NC2=NS(=O)(=O)c3ccccc32)s1 | -0.55 | 1 | -13 | 97
COC(=O)c1cc(-c2ccc(S(=O)(=O)NCc3ccncc3)cc2)c(C(F)(F)F)s1 | 0.5 | · | · | ·
Cc1nnc2sc(-c3cccc(NC(=O)c4cccc(F)c4)c3)nn12 | -0.95 | -18 | -18 | 103
CCOc1ccc([C@@H]2[C@H](C(=O)O)c3ccccc3C(=O)N2Cc2ccccc2)c(O)c1 | 0.3 | 3 | 9 | 69*
SMILES | AID504770 | MbtI inh | Mtb MenB inh | Polio RdRp inh
CN1CCN(Cn2c(O)c(N=NC(=O)c3ccc(Br)cc3)c3cc(Br)ccc32)CC1 | -0.35 | 18 | 8 | 101
CCn1c(=O)c2cc(C(=O)N(CCN(C)C)Cc3ccccc3)sc2c2ccccc21 | · | · | · | 87*
CC(=O)Oc1ccc(Nc2nc3nonc3nc2Nc2ccccc2)cc1 | 1.1 | -4 | -29 | 102
O=C1CCCC(O)=C1C1(O)C(=O)c2ccccc2C1=O | -1.4 | -5 | -2 | 79*
Cn1c(=O)n(C)c2cc(S(=O)(=O)N3CCCC3)ccc21 | -0.55 | -4 | -1 | 102
c1coc(CNc2nc(C34CC5CC(CC(C5)C3)C4)cs2)c1 | 0.7 | 59* | -26 | 91
CCOC(=O)c1nn(-c2ccc(F)cc2)c(=O)c2c(NC(=O)c3ccc(Br)o3)scc12 | 1.8 | -3 | -17 | 102
CSc1cccc(-n2c(C)ccc2C)c1 | -0.35 | -12 | -3 | 131
Clc1nc(Cl)nc(NNc2nc(Cl)nc(Cl)n2)n1 | 0.2 | -10 | 34* | 100
O=C(CS(=O)(=O)Cc1ccccc1)Nc1ccc2c(c1)OCO2 | -0.95 | 7 | -16 | 103
O=C1NCC(O)=C1/C=N/Nc1ccccc1 | -4* | 45 | 0 | 103
Cc1cc(C)c(S(=O)(=O)N(CCC(C)C)S(=O)(=O)c2ccccc2C#N)c(C)c1 | -4.1* | -4 | -5 | 98
CS(=O)(=O)Nc1ccc(Br)cc1 | -0.95 | · | -1 | 105
NC(=S)N(c1ccccc1)c1ccccc1 | 1.1 | 5 | 32* | 101
